Records with an inconclusive call do not appear. Calls of active or inactive are those of the source. The call rests on the fitted dose curve; in most records, active means well fitted curve in the direction sought with a large enough effect; inconclusive means small, poorly fitted or top-dose-only effect, or another doubt; inactive means no such curve, though single readings can be large; an effect the other way counts as inactive or inconclusive. Where a SMILES comes first, the peptide text is derived from it. [ ]: non-standard residue; d: D form. The star is where a group is joined. Dolaproine = CO[C@@H]([C@@H]1CCCN1)[C@@H](C)C(=O)O; Dil = CC[C@H](C)[C@H](NC)[C@@H](CC(=O)O)OC; Doe = c1ccc(C[C@H](N*)c2nccs2)cc1; Aib = CC(C)(N)C(=O)O
Experiments:
[1] = system: Zika virus NS2B-NS3 protease (linked construct); experiment: Primary screen NINDS Rhodamine qHTS for Zika virus inhibitors (AID 1347160); further: nearly all actives have a fitted effect of over 55% in size
Summary of the method: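 In 10 mM Tris-HCl pH 8.0 containing 0.01% Tween 20, linked NS2B-NS3 protease (25 nM final) is exposed to test compounds for 15 min. Cleavage of 1.5 microM Rhodamine110 substrate is tracked by fluorescence over 15 min.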

[2] = biological target: Glutathione peroxidase 1 (Homo sapiens) (UniProt P07203); experiment: Primary qHTS Assay for Inhibitors of Recombinant Selenoprotein Glutathione Peroxidase 1 (GPX1) (AID 1845191); further: nearly all actives have a fitted effect of over 65% in size
Summary of the method: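 GR-coupled assay: compounds preincubated 30 min at room temperature with GPX1, then reaction started with CHP; final 10 nM GPX1, 1 mM GSH, 0.5 mM CHP, 0.5 mM NADPH, 100 nM GR, 0.01% BSA, pH 7.5 Tris buffer. NADPH fluorescence (340/450 nm) read at 0 and 15 min.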

[3] = biological target: Phospholipid hydroperoxide glutathione peroxidase GPX4 (Homo sapiens) (UniProt P36969); experiment: Primary qHTS Assay for Inhibitors of Recombinant Selenoprotein Glutathione Peroxidase 4 (GPX4) (AID 1845192); further: on the % scale 0 is the no-effect control and ±100 the full control effect; nearly all actives have a fitted effect of over 65% in size
Summary of the method: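 GR-coupled assay: recombinant GPX4 preincubated 30 min with compound at room temperature; final 200 nM GPX4, 1 mM GSH, 0.5 mM cumene hydroperoxide, 0.5 mM NADPH, 100 nM GR, 0.01% BSA, pH 7.5 Tris. NADPH fluorescence (340/450 nm) read at 0 and 15 min.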

[4] = biological target: Luciferin 4-monooxygenase (Photinus pyralis) (UniProt P08659); experiment: Primary firefly luciferase (FLuc) qHTS assay for identification of artifact compounds. (AID 1845220); conditions: outcome: dose series up to 54.1 µM unless noted; further: nearly all actives have a fitted effect of over 60% in size
Summary of the method: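 Enzymatic FLuc inhibition assay: compounds pre-exposed to luciferin/ATP (10 uM each) for 15 min, then purified P. pyralis enzyme at 10 nM added. Read-out: luminescence at 5 min.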

[5] = Primary fluorescence-based thiol-reactive (MSTI) qHTS assay for identification of artifact compounds. (AID 1845221); further: nearly all actives have a fitted effect of over 65% in size; further: potency means the concentration at half of the fitted maximal effect
Summary of the method: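 Compounds were incubated 1 h at room temperature in the dark with the MSTI probe (4 uM) in PBS pH 7.4, 2% DMSO. Signals were normalized between Acetyl-MSTI and MSTI.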

[6] = system: Nanoluciferase (engineered Oplophorus gracilirostris luciferase); experiment: Primary Nanoluciferase (NLuc) qHTS assay for identification of artifact compounds. (AID 1845222);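 further: NLuc secreted into diluted conditioned medium of S16 cells; 0% = DMSO and -100% = no enzyme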
Summary of the method: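 S16 cell supernatant NLuc, 1:55; cpds qHTS; 15 min RT dark; Nano-Glo substrate 1:100, 5 min; luminescence; Hill fit of % inhibition.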

[7] = Primary redox qHTS assay for identification of artifact compounds. (AID 1845223);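 further: 0% = DMSO and 100% = reference compound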
Summary of the method: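 Amplex Red (25 uM) and HRP (250 mU/mL) in HBSS, with compounds for 15 min, then 250 uM DTT for 30 min, room temperature, dark. Fluorescence 525/598 nm read; normalized to DMSO and 10 uM DA3003; Hill fit.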

[8] = system: CRL-7250; experiment: Cytotoxic Profiling of Annotated Libraries Using Quantitative High-Throughput Screening (AID 1296008); conditions: Five cell lines viability, CellTiter-Glo ATP luminescence, 48-72 h; max response: active compounds read low; further: nearly all actives have a fitted effect of over 60% in size; further: potency means the concentration at half of the fitted maximal effect; on max response: on the % scale 0 is the no-effect control and ±100 the full control effect
Summary of the method: (§1)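 Cells exposed to compounds for 48 or 72 hr at 37 degrees Celsius. Viability read as ATP-coupled luminescence with CellTiter-Glo after 10 min at room temperature.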

[9] = system: C33A; experiment: Primary qHTS to identify gynecologic anti-cancer compounds using libraries of approved drugs and bioactive compounds (AID 1345084); conditions: Gynecologic cancer cell panel viability, ATPlite luminescence, 48 h; series mostly up to 57.5 µM; further: on the % scale 0 is the no-effect control and ±100 the full control effect; nearly all actives have a fitted effect of over 55% in size
Summary of the method: (§2)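 Luminescence from the ATPlite ATP-monitoring reagent indicates viable cell number; lower signal means cytotoxicity. Cells received compound 16 h after seeding and were exposed for 48 h across five concentrations.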

[10] = system: CAOV3; experiment: as above; conditions: Gynecologic cancer cell panel viability, ATPlite luminescence, 48 h; series mostly up to 57.5 µM
Summary of the method: as §2

[11] = system: CASKI; experiment: as above; conditions: Gynecologic cancer cell panel viability, ATPlite luminescence, 48 h; series mostly up to 57.5 µM
Summary of the method: as §2

[12] = system: Es-2; experiment: as above; conditions: Gynecologic cancer cell panel viability, ATPlite luminescence, 48 h; series mostly up to 57.5 µM
Summary of the method: as §2

[13] = system: Hek293T; experiment: as above; conditions: Gynecologic cancer cell panel viability, ATPlite luminescence, 48 h, control line for the selectivity index; series mostly up to 57.5 µM
Summary of the method: as §2

[14] = system: JEG-3; experiment: as above; conditions: Gynecologic cancer cell panel viability, ATPlite luminescence, 48 h; series mostly up to 57.5 µM
Summary of the method: as §2

[15] = system: OV90; experiment: as above; conditions: Gynecologic cancer cell panel viability, ATPlite luminescence, 48 h; series mostly up to 57.5 µM
Summary of the method: as §2

[16] = system: PA-1; experiment: as above; conditions: Gynecologic cancer cell panel viability, ATPlite luminescence, 48 h; series mostly up to 57.5 µM
Summary of the method: as §2

[17] = system: Tov-21-G; experiment: as above; conditions: Gynecologic cancer cell panel viability, ATPlite luminescence, 48 h; series mostly up to 57.5 µM
Summary of the method: as §2

[18] = system: Tov112D; experiment: as above; conditions: Gynecologic cancer cell panel viability, ATPlite luminescence, 48 h; series mostly up to 57.5 µM
Summary of the method: as §2

[19] = biological target: Calcium and integrin-binding protein 1 (Homo sapiens) (UniProt Q99828); experiment: Primary qHTS for Identification of Calcium Integrin Binding Protein 1 (CIB1) Competitor (AID 1508620);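 further: GST tagged CIB1 binding a fluorescein labelled alphaIIb integrin peptide tracer; top concentration of the series differs between compounds; on the % scale 0 is the no-effect control and ±100 the full control effect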
Summary of the method: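 Fluorescence polarization competition: GST-tagged CIB1 (1 uM final) preincubated with compound 15 min at room temperature, then FITC-labelled alphaIIb peptide (100 nM final) added. After 15 min at room temperature, polarization read at Ex 480/Em 540.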

[20] = system: KB-3-1; experiment: Cytotoxic Profiling of Annotated Libraries Using Quantitative High-Throughput Screening (AID 1296008); conditions: Five cell lines viability, CellTiter-Glo ATP luminescence, 48-72 h; max response: active compounds read low; further: nearly all actives have a fitted effect of over 60% in size; further: potency means the concentration at half of the fitted maximal effect; on max response: on the % scale 0 is the no-effect control and ±100 the full control effect
Summary of the method: as §1

Glutathione peroxidase 1 (Homo sapiens), sequence (P07203 whole entry, looked up): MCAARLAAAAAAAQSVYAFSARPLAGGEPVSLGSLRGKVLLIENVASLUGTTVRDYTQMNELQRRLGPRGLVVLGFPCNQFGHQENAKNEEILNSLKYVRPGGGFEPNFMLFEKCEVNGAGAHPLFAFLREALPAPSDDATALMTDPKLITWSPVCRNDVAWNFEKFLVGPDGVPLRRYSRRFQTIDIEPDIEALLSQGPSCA
Calcium and integrin-binding protein 1 (Homo sapiens), sequence (Q99828 whole entry, looked up): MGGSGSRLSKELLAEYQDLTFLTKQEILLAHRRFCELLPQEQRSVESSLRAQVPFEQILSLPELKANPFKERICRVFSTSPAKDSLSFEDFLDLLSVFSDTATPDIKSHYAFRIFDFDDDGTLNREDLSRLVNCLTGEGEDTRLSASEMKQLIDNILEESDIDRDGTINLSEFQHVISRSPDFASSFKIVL
Phospholipid hydroperoxide glutathione peroxidase GPX4 (Homo sapiens), sequence (P36969 whole entry, looked up): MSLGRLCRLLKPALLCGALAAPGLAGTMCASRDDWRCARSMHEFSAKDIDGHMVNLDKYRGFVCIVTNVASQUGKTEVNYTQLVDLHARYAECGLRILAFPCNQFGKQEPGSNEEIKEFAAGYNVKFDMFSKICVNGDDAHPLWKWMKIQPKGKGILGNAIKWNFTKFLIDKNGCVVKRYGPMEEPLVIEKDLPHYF

O=C(NCCN1CCC2(CC1)C(=O)NCN2c1cccc(F)c1)c1ccc(F)c(F)c1
inactive: Potency [1] | Potency [2] | Potency [3] | outcome [4] | Potency [5] | Potency [6] | Potency [7] | outcome [8] | Potency [9] | Potency [10] | Potency [11] | Potency [12] | Potency [13] | Potency [14] | Potency [15] | Potency [16] | Potency [17] | Potency [18]

CC[C@H](C)[C@@H]([C@@H](CC(=O)N1CCC[C@H]1[C@H](OC)[C@@H](C)C(=O)N[C@@H](Cc1ccccc1)c1nccs1)OC)N(C)C(=O)[C@@H](NC(=O)C(C)(C)N)C(C)C (H-[Aib]V[Dil][Dolaproine]-Doe)
inactive: Potency [1] | Potency [19] | Potency [2] | outcome [4] | Potency [5] | Potency [6] | Potency [10] | Potency [13]
active: Potency [20] 0.001 µM

C=C1C(=O)O[C@@H]2[C@H]3C(=C)[C@@H](O)C[C@H]3C(=C)C[C@@H](O)[C@@H]12
active: Potency [5] 5.32 µM
inactive: Potency [19] | Potency [2] | outcome [4] | Potency [6] | Potency [7] | max response [8] -8.41% | max response [20] 6.92% | Potency [9] | Potency [10] | Potency [11] | Potency [12] | Potency [13] | Potency [14] | Potency [15] | Potency [16] | Potency [18]

CCC1CC2CN3CCc4c([nH]c5ccccc45)C(C(=O)OC)(C2)C13 (stereo not given)
inactive: Potency [1] | Potency [19] | Potency [2] | Potency [3] | outcome [4] | Potency [6] | Potency [7] | max response [8] 3.09% | outcome [20] | Potency [9] | Potency [10] | Potency [11] | Potency [12] | Potency [13] | Potency [14] | Potency [15] | Potency [16] | Potency [17] | Potency [18]

NC(=O)[C@@H](CC1CC1)[C@@H](CCC(F)(F)F)C(=O)N[C@H]1N=C(c2ccccc2)c2cccc(F)c2NC1=O
inactive: Potency [1] | Potency [2] | Potency [3] | outcome [4] | Potency [5] | Potency [6] | Potency [7] | max response [20] 4.24% | Potency [9] | Potency [10] | Potency [11] | Potency [12] | Potency [13] | Potency [14] | Potency [15] | Potency [16] | Potency [17] | Potency [18]

O=C1CN=C(c2ccccc2Cl)c2cc(Br)ccc2N1
inactive: Potency [1] | Potency [19] | Potency [2] | Potency [3] | outcome [4] | Potency [5] | Potency [6] | Potency [7] | max response [8] -11.2% | Potency [9] | Potency [10] | Potency [11] | Potency [12] | Potency [13] | Potency [14] | Potency [15] | Potency [16] | Potency [17] | Potency [18]

Reference: PubChem BioAssay (NCATS)
